Hits are enriched below; roughly 7.5% of the tested compounds scored in any of these assays.
NPC1 promoter act: NPC1 promoter activation; AID 485313; Potency, µM (highest dose often 9.22 µM), for inactives: at the top dose activation, most hits filed as activators; 2.4% of 320,000 active; Huh7 NPC1 promoter luciferase reporter, 24 h; note: % of control where 0% means no effect; nearly all actives have a fitted effect of over 60% in size
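Huh7 cells stably carrying NPC1 promoter–luciferase, plated in Opti-MEM with 10% FBS for 2 h, were exposed to compound in DMSO for 24 h at 37 °C; luciferase reagent was added for 10 min and luminescence read.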
FLuc counter: counter-screen for miR-21 project: firefly luciferase inhibitors or activators; 6.9% of 360,000 active; Potency, µM (top dose mostly 57.5 µM), for the others: at the highest dose activity change, negative = inhibition, usual class: inhibitors; purified FLuc, Km substrates, luminescence inhibition;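 note: plate controls were vehicle for no effect and reference inhibitor for full effect; nearly all actives have a fitted effect of over 55% in size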
Target sequence (P08659 whole entry, looked up): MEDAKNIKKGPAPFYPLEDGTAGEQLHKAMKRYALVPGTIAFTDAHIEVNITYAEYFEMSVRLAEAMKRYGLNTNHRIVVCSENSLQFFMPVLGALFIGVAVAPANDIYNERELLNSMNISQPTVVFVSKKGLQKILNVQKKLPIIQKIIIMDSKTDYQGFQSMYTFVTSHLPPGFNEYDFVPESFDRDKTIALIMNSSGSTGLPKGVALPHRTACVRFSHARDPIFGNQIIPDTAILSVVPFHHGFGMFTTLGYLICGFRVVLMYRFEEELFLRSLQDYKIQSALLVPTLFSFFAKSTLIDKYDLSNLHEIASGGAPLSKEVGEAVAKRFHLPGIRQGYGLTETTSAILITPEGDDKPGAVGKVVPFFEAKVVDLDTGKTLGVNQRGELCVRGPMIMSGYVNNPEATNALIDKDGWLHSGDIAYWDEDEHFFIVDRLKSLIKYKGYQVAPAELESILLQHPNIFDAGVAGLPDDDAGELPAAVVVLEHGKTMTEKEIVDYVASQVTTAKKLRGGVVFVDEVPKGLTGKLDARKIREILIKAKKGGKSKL
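Purified P. pyralis luciferase (10nM final) with 10uM D-luciferin and 10uM ATP (Km levels) in 50mM Tris acetate pH 7.5, 10mM Mg acetate, 0.01% Tween-20, 0.05% BSA; qHTS 6-point titration, ~60 µM downward; luminescence read.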
Rab9 promoter act: activates the Rab9 promoter; Huh7 Rab9 promoter-luciferase reporter, luminescence, 24 h; Potency, µM (series often up to 9.22 µM), for inactives: at the top dose activation, negative = inhibition, most hits filed as activators; 2.8% of 320,000 active; note: % of control where 0% means no effect; nearly all actives have a fitted effect of over 60% in size
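Cell-based reporter: Huh7 stable for Rab9 promoter-driven luciferase, plated in reduced-serum medium with 10% FBS at 1500 cells/well, compound-treated 24 h at 37 °C, luminescence read after 10 min reagent.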
KinaseGlo FLuc: counter-screen: inhibitors of Kinase-Glo firefly luciferase | Q27757 | Kinase-Glo luciferase, ATP luminescence, 8 min | 0.28% of 200,000 active | Potency, µM (highest dose often 38.3 µM), for inactives: top-dose activity change, negative = inhibition, usual class: inhibitors; note: % is set by controls: 0 for no effect and ±100 for the full control effect; nearly all actives have a fitted effect of over 60% in size
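Compound is pinned into ATP-containing buffer (10 uM ATP, imidazole pH 7.2, 7 mM MgCl2). Kinase-Glo luciferase reagent is then added. Light output is recorded following an 8-min room-temperature incubation.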
ELG1 genotox: inducers of genotoxicity in HEK293T ELG1-luciferase cells; HEK293T ELG1-luciferase reporter, luminescence, 16 h; Potency, µM (titrated, usually from 46 µM), for the others: top-dose activity change, positive = activation, usual class: activators; 1.3% of 330,000 active; note: % of control where 0% means no effect; nearly all actives have a fitted effect of over 60% in size
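Reporter readout depends on ELG1 protein level, which increases with genetic stress. After 16 hr compound exposure at 37 °C, luciferase activity was quantified using ONE-Glo.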
SMN2 splice enh: SMN2 splice variant enhancement; AID 1458; 2.8% of 210,000 active; Potency, µM (highest dose often 46.1 µM), for the others: top-dose activity change, positive = activation, usual class: activators; HEK293 SMN2-luciferase splicing reporter, luminescence, 30-36 h; note: % of control where 0% means no effect; nearly all actives have a fitted effect of over 55% in size
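HEK293 cells carry an SMN2 […]–luciferase reporter in which exon 7 inclusion puts luciferase in frame. Cells were plated 10-12 h before compound addition, then incubated 30-36 h at 37C. ONE-Glo luminescence was read; sodium butyrate at 4.5 mM final served as control.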
Active calls of the source: *; ? = inconclusive; . = no result shown; [ ] = another dose, or the depositor's remark. Calls come from the whole dose curve; as a rule, active = well fitted curve in the direction sought with a large enough effect; inconclusive = small, poorly fitted or top-dose-only effect, or another doubt; inactive = no such curve, though single readings can be large; an effect the other way counts as inactive or inconclusive. Potency is the fitted concentration of half-maximal effect.

SMILES	NPC1 promoter act	FLuc counter	Rab9 promoter act	KinaseGlo FLuc	ELG1 genotox	SMN2 splice enh
Cc1ccc(C(=O)N2CC(C)OC(C)C2)cc1[N+](=O)[O-] (configuration not stated)	-9%	-1%	-3%	-1%	1%	.
COCC(=O)N1CCC(Oc2ccc(C(=O)N3CCCCCC3)cc2)CC1	-3%	-1%	5%	.	-3%	.
CS(=O)(=O)c1ccc2nc(NC(=O)Oc3ccccc3)sc2c1	2%	?	-4%	-6%	4%	9%
COc1ccccc1N1C(C)=CC(=C(C#N)c2nc3ccccc3s2)C=C1C	16%	3µM*	3%	4%	14%	-43%
COC(=O)CC[C@@H](C)C1CC[C@H]2[C@H]3CC[C@H]4C[C@@H]5CCC4(C)[C@@]3(O5)[C@@H](Br)[C@@H](Br)[C@@]12C (some centres not stated)	.	.	.	-1%[7.66 µM]	.	-5%[9.22 µM]
CC(C)CC(=O)Nc1ccc(C(=O)COC(=O)C2CCC2)cc1	-5%	8.5µM*	-6%	.	10%	.
Cc1ccc(NC(=O)/C=C/c2ccc3c(c2)OCO3)nc1	2.5µM*	2.1µM*	2.5µM*	-2%	?	2.8µM*
COc1cc(C(=O)Nc2ccc(Cl)c(C(F)(F)F)c2)cc(OC)c1OC	0%	21µM*	9%	-2%	2%	-8%[1.84 µM]
O=C(Nc1nc2c(F)cccc2s1)c1ccc([N+](=O)[O-])o1	4µM*	?	?	.	2%	.
COc1ccc(/C=N/NC(=O)c2nnn(-c3nonc3N)c2-c2cccs2)cc1OC	0%	19µM*	11%	.	-11%	.
CCN(C(=O)c1cc2c(s1)-c1c(C)cccc1OC2)c1ccccc1F	.	-2%	.	.	.	10%
C/C(=N\O)C(C)(C)Nc1ccccc1F	-1%	4%	-3%	.	-1%	.
Cc1cc(C)c2nc(N3CCCC(C(=O)NCCN4CCOCC4)C3)sc2c1 (configuration not stated)	?	13µM*	9%	-7%	?	16µM*
COc1cccc(-c2nn(C)c3sc(C(=O)NCc4ccc(C)o4)cc23)c1	12%	2%	7%	16%	-17%	16µM*
CC(C)[C@H](NC(=O)OC(C)(C)C)C(=O)N1CCC(C(=O)N[C@@H](C)C(=O)Nc2ccc(F)cc2)CC1	-3%	1%	0%	.	-4%	.
COc1ccc(-c2nc(CN3CCN(Cc4ccccc4)CC3)c(C)o2)cc1	-3%	-20%	-5%	.	-6%	.
CCS(=O)(=O)N1CCC(c2nc(-c3ccc(C(F)(F)F)cc3)no2)CC1	-15%	2%	-18%	0%	-12%	-47%
Cc1cc(C(=O)Nc2sc3c(c2C#N)CCC(C)C3)cs1 (configuration not stated)	1.3µM*	?	0.56µM*	5%	4.6µM*	4µM*
Cc1cc(NC(=O)c2ccc3c(c2)C(=O)N(C(C)(C)C)C3=O)no1	17%	-3%	?	.	?	.
CCN(CC)C(=O)c1ccc(Nc2nnc(-c3ccc(O)cc3)c3ccccc23)cc1	-6%	-13%	-1%	.	-1%	.
CSc1ccc(C2C(C(=O)c3ccco3)=C(O)C(=O)N2c2nnc(SC)s2)cc1 (configuration not stated)	23%	?	22%	.	?	.
O=C(CCC(=O)c1cccs1)NC(c1ccccc1)c1ccccc1	-1%	0%	-2%	-1%	1%	-9%
Cc1ccccc1OC(=O)c1cc(-c2ccc3c(c2)OCCO3)on1	.	0.6µM*	.	.	.	.
COc1ccc(C(=O)N/N=C\c2ccoc2)cc1	?	19µM*	26%	.	?	.
CC1CCN(c2ccc(NC(=O)c3ccc([N+](=O)[O-])o3)cc2)CC1	?	1.1µM*	2µM*	.	3.7µM*	.
SMILES	NPC1 promoter act	FLuc counter	Rab9 promoter act	KinaseGlo FLuc	ELG1 genotox	SMN2 splice enh
CC(O)CN=c1cc(-c2ccccc2)oc2ccc(Cl)cc12 (configuration not stated)	?	15µM*	?	4%	?	17%
CC1(C)CC(=O)C=C(c2ccc(-c3ccccc3)cc2)C1	2.8µM*	?	?	.	?	.
Cc1cccc(NC(=S)NNC(=O)c2csc(C(C)C)c2)c1	2.5µM*	5.4µM*	1.8µM*	1%	13%	11µM*
N/C(=N\OC(=O)c1ccc(Cl)cc1)c1ccc(Cl)cc1	?	3µM*	?	-7%	?	?
NNC(=O)c1cc(-c2ccc(O)cc2)nc2ccc(Br)cc12	2%	?	-3%	.	7%	.
Cc1ccc(C(=O)NC(Cc2ccc(C(C)(C)C)cc2)C(=O)O)cc1 (configuration not stated)	.	.	.	.	-3%	.
O=C(CSc1ccc(Cl)cc1)Nc1ccc(-c2nc3ccccc3[nH]2)cc1	21%	-3%	?	-1%	16%	7.9µM*
Clc1ccc(-c2nnc3sc(-c4ccccn4)nn23)cc1	-5%	-1%	2%	-5%	1%	-1%
Cc1scc(C(=O)N/N=C/c2ccc(OC(C)C)cc2)c1C	29%	6.7µM*	?	-6%	?	?
O=C(Nc1nc2ccc(Cl)cc2s1)c1ccc(S(=O)(=O)N2CCCC2)cc1	.	1%	.	.	.	.
CC1CC(C)(C)Nc2ccc(OC(=O)c3ccco3)cc21 (configuration not stated)	0%	6.7µM*	?	-3%	19%	.
Nc1nc(N)nc(-c2ccccc2)n1	0%	-2%	2%	-3%	0%	6%
Cc1oc(C(=O)O)cc1COc1ccc2c3c(c(=O)oc2c1)CCC3	12%	?	4%	0%	?	-1%
COCCCn1c(C)cc(C(=O)COC(=O)C23CC4CC(CC(O)(C4)C2)C3)c1C	?	?	0.63µM*	.	?	.
Cc1ccc2c(=O)cc(C(=O)Nc3nc4ccc(Cl)cc4s3)oc2c1C	.	-19%	.	.	.	-4%
O=C(Nc1nc(-c2cccs2)cs1)c1ccc(S(=O)(=O)N2CCCCC2)cc1	-7%	10%	-12%	-2%	3%	-84%
CCC/C=N/Nc1nc2ccccc2s1	3.5µM*	3.4µM*	2.8µM*	-6%	?	?
CC(=O)Nc1nnc(COc2ccc(Cl)cc2)s1	3.2µM*	15µM*	3.5µM*	4%	15µM*	11µM*
COc1ccc(NC(=O)Nc2nnc(N(C)C3CCCCC3)s2)c(OC)c1	.	-14%	.	.	.	.
Cc1cc(C)c(Cn2c(=O)n(CCCCCC(=O)NCc3ccc4c(c3)OCO4)c(=O)c3sccc32)c(C)c1	.	6%	.	.	.	-5%
Cc1cccn2c(=O)nc(SCC(=O)c3ccc(Cl)cc3)nc12	-3%	1%	-6%	.	?	.
Cc1ccc(S(=O)(=O)Oc2ccc(C)cc2/C=N/N=C2\NC(=O)C(C)S2)cc1 (configuration not stated)	11%	9.5µM*	?	-1%	?	-8%
O=C(Nc1cccc(/C=C/c2nc3ccccc3c(=O)[nH]2)c1)c1ccccc1Cl	?	-12%	?	.	0%	.
O=C(NCCSCc1ccco1)Nc1ccccc1	26%	17µM*	24%	-3%	12%	.
CC(C)c1cc(C(=O)N/N=C/c2ccoc2)cs1	?	12µM*	?	.	?	.

Assay outcomes: PubChem BioAssay, National Center for Advancing Translational Sciences (NCATS)
